Screening results deposited in PubChem BioAssay by National Center for Advancing Translational Sciences (NCATS).
This is a sample that favours compounds with a hit; in the whole collection about 18% have one here.
TDP1 cell CPT: DT40-hTDP1 cell growth loss with CPT; chicken DT40 Tdp1-/-;hTDP1 cells + 20 nM CPT, ATP luminescence, 48 h; hit rate 12% among 420,000; Potency, µM (doses to about 46.2 µM), for the others: at the highest dose activity change, negative = growth inhibition, actives largely listed as inhibitors; AID 686979; note: potency is the fitted concentration of half-maximal effect; % is set by controls: 0 for no effect and ±100 for the full control effect; nearly all actives have a fitted effect of over 55% in size
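Chicken DT40 Tdp1-/- cells complemented with human TDP1, 400 cells/well, exposed to compounds plus 20 nM camptothecin for at least 48 h at 37 C; viability read as ATP content by CellTiter-Glo luminescence.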
TDP1 block: inhibitors of human tyrosyl-DNA phosphodiesterase TDP1. Q9NUW8. recombinant TDP1, AlphaScreen DNA substrate cleavage. Potency, µM (highest dose often 130 µM), for the others: top-dose activity change, negative = inhibition, most hits filed as inhibitors. hit rate 0.28% among 350,000. AID 485290; note: potency is the fitted concentration of half-maximal effect; % is set by controls: 0 for no effect and ±100 for the full control effect; nearly all actives have a fitted effect of over 40% in size
Target sequence (Q9NUW8 whole entry, looked up): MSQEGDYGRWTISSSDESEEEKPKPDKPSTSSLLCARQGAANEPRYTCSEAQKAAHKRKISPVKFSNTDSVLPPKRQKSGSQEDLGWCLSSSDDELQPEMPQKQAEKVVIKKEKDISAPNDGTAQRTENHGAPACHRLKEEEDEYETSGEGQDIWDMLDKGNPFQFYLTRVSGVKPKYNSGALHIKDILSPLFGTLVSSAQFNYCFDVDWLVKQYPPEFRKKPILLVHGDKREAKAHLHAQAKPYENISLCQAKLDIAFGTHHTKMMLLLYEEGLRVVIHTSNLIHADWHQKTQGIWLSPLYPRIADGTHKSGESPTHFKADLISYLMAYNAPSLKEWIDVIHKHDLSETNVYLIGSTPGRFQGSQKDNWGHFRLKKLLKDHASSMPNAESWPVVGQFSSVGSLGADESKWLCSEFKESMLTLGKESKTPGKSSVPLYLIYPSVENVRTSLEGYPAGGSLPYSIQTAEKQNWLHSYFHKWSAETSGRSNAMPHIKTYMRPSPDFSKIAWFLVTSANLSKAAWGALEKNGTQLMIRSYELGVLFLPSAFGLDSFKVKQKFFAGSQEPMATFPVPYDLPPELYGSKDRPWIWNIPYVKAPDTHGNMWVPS
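Signal: AlphaScreen proximity between streptavidin donor and anti-FITC acceptor beads on intact substrate. Reaction: Tdp1 1 nM, substrate 15 nM final, 5 min RT after 15 min compound preincubation.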
HepG2 viability: kills HepG2 cells in TGF-b inhibitor counter-screen; HepG2 CAGA-GFP viability, ATP luminescence, 18 h; AID 588856; hit rate 0.76% among 410,000; Potency, µM (doses to about 46.1 µM), inactives show at the highest dose activity change, negative = cytotoxicity, actives largely listed as cytotoxic; note: potency is the fitted concentration of half-maximal effect
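HepG2 CAGA-GFP cells (1000/well, DMEM with 1% FBS) received compound, then TGF-beta at 500 pg/mL final, and were incubated 18 hours at 37 degrees C. Viability was read by CellTiter-Glo luminescence. Media-only wells were set as complete cell-killing and DMSO as no toxicity.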
TDP1 cell noCPT: qHTS for Inhibitors of human tyrosyl-DNA phosphodiesterase 1 (TDP1): qHTS in cells in absence of CPT; DT40 Tdp1-/- hTDP1 cells, no CPT, ATP luminescence, 48 h; Potency, µM (highest dose often 46.2 µM), without a hit: top-dose activity change, negative = growth inhibition, hits mostly inhibitors; hit rate 15% among 420,000; AID 686978, 2013; note: potency is the fitted concentration of half-maximal effect; % is set by controls: 0 for no effect and ±100 for the full control effect; nearly all actives have a fitted effect of over 55% in size
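Camptothecin absent (DMSO only). Human TDP1-complemented DT40 knockout cells, 400 cells/well, 37 °C for minimum 48 hr; ATP measured via CellTiter-Glo, 30 min dark incubation, luminescence.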
IL-1B inflam inh: inhibitors of inflammasome signaling (IL-1 beta secretion) | THP-1 LPS/ATP IL-1B secretion, AlphaLISA, 16 h; active compounds read low | activity change, % at 57.5 µM | hit rate 4.7% among 360,000 | AID 743279; in the data active = activity change below about -50%; inconclusive = mostly about -30% to -49%; note: % is set by controls: 0 for no effect and ±100 for the full control effect
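Secreted IL-1B measured by AlphaLISA bead assay after 16 h compound exposure of THP-1 cells; compounds (final up to 57.5 uM) added 1 h before LPS (250 ng/mL) and ATP (1.25 mM) stimulation; lower signal means less secretion.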
TGFb SMAD3 inh: blocks TGF-b signaling | HepG2 CAGA-GFP TGF-b/SMAD3 reporter, GFP fluorescence, 18 h; TGF-beta stimulated, 500 pg/mL final | AID 588855 | hit rate 1.2% among 410,000 | Potency, µM (series often up to 46.1 µM), for the others: top-dose activity, negative = inhibition, hits mostly inhibitors; note: potency is the fitted concentration of half-maximal effect; % is set by controls: 0 for no effect and ±100 for the full control effect; nearly all actives have a fitted effect of over 65% in size
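HEPG2 CAGA-GFP cells (1000/well, DMEM with 1% FBS) were pre-incubated 2 h at 37 degrees C, given compound by pin tool, then stimulated with TGF-beta at 500 pg/mL final for 18 h before per-cell GFP fluorescence imaging.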
* marks the source's active call; other numbers are inactive results; i = inactive; u = inconclusive; x = no result given; [ ] = dose if it differs, or a comment. Unless noted, calls come from the whole dose curve; as a rule, active = well fitted curve in the direction sought with a large enough effect; inconclusive = small, poorly fitted or top-dose-only effect, or another doubt; inactive = no such curve, though single readings can be large; an effect the other way counts as inactive or inconclusive.

SMILES | TDP1 cell CPT | TDP1 block | HepG2 viability | TDP1 cell noCPT | IL-1B inflam inh | TGFb SMAD3 inh
Cc1ccc(C(=O)C2CCN(CC(=O)N3CCN(c4ccc(F)cc4)CC3)CC2)cc1 | u | 3% | -28% | 18µM* | -55* | -29%
CCc1ccc(C=O)cc1 | 0% | x | -4% | 0% | x | -2%
Cc1ccc(S(=O)(=O)N(C)C[C@H]2OCCCC[C@H](C)Oc3ccc(NC(=O)Nc4cccc5ccccc45)cc3C(=O)N([C@@H](C)CO)C[C@H]2C)cc1 | -6% | x | -49% | u | 4 | -20%
CCOC(=O)CN1C(=O)S/C(=C/c2cc(C)n(-c3ccccn3)c2C)C1=O | u | 4% | -1% | u | -7 | 11%
COc1cc2c(cc1OC)n(Cc1cccc(C(F)(F)F)c1)c(=O)n1nc(-c3ccccc3)nc21 | -3% | 2% | -11% | -7% | x | -9%
CN(C)C(=O)c1ccc(NC(=O)COc2cccc3c2OC(C)(C)C3)cc1 | -5% | -1% | 2% | u | -3 | u
CC(=O)Nc1cc(-c2cccc(F)c2)cn2c(-c3ccc(F)c(Cl)c3)cnc12 | u | x | -46% | u | -2 | 18µM*
O=C(COC(=O)c1ccc(-c2ccccc2)cc1)Nc1ccccc1-c1ccccc1 | u | 3% | -10% | 10µM* | 0 | 13%
CCCCCCCNC(=O)C1(CC2CC(c3cccc(Br)c3)=NO2)CCN(C(=O)C2(C)CC2)CC1 (configuration not stated) | 16µM* | 1% | -12% | 16µM* | -59* | u
Cc1ccccc1-n1ncc2c1CC(C)(C)CC2NC(=O)CCN1CCCCC1=O (configuration not stated) | u | 2% | -8% | -1% | 4 | -26%
Cc1ccc(-n2c(=O)cc(N3CCN(c4ccccc4Cl)CC3)[nH]c2=O)cc1 | -24% | 3% | 1% | -27% | x | 0%
COc1ccccc1N(C)S(=O)(=O)c1ccc(C(=O)Nc2nc(C)cs2)cc1 | 1.5µM* | 5% | -25% | 0.65µM* | -17 | u
COc1ccc(N2CCN(C(=O)c3cc(S(=O)(=O)N4CCCCCC4)ccc3OC)CC2)cc1 | u | 3% | -23% | 16µM* | -9 | -2%
CC[C@]12c3[nH]c4cc(-c5ccco5)ccc4c3CCN1C(=O)[C@@H](CC(=O)NCCC1=CCCCC1)C[C@@H]2C(=O)N1CCN(C(=O)C2CC2)CC1 | u | 3%[56.1 µM] | 3% | u | -50* | u
COc1ccc([N+](=O)[O-])cc1NC(=O)CSc1nc(C)cc(C)n1 | 16µM* | 8% | 5% | u | 27 | -1%
Cn1c(=O)c2cc(NC(=O)Cc3cccnc3)ccc2n1-c1ccc2ccccc2c1 | 15µM* | x | -20% | 15µM* | -8 | 15%
Cc1ccc(CSc2nnc(CCCCCNC(=O)OC(C)(C)C)o2)cc1 | 23µM* | x | -62% | 18µM* | u | -21%
O=S(=O)(NCc1nnc2n1CCN(Cc1ccccc1Cl)CC2)c1ccccc1 | -12% | x | x | u | x | x
CC(=O)Nc1cccc(C(=O)NN2C(=O)NC3(CCC(C)CC3)C2=O)c1 (configuration not stated) | -3% | x | 0% | -16% | 20 | 2%
c1cncc(-c2nc(NCCN3CCOCC3)c3ccccc3n2)c1 | -7% | -1%[56.1 µM] | x | u | x | x
CCC1CCCCN1C(=O)c1nn(-c2ccc(C)cc2)c(=O)c2c1c1ccccc1n2C (configuration not stated) | -4% | 9% | 5% | -12% | x | -12%
CCNC(=O)c1cc2c(=O)n3cccc(C)c3nc2n(Cc2ccc(C)cc2)c1=N | 18µM* | 1% | -8% | 16µM* | 13 | 0%
C[C@@H]1CN([C@@H](C)CO)C(=O)c2cccc(NC(=O)C3CCCCC3)c2O[C@@H]1CN(C)Cc1ccc(Cl)c(Cl)c1 | 10µM* | 3% | -24% | 21µM* | -90* | u
Cc1nc2ccccc2n1CC(O)COc1ccc(Br)cc1 (configuration not stated) | u | 3% | -24% | 18µM* | u | -29%
COc1cccc(NC(=O)c2cc3c(=O)n(C)c4ccccc4c3n2C)c1 | u | 8% | -2% | -13% | x | 7%
SMILES | TDP1 cell CPT | TDP1 block | HepG2 viability | TDP1 cell noCPT | IL-1B inflam inh | TGFb SMAD3 inh
O=C(c1ccc(Br)o1)N1CCN(CCc2ccncc2)CC1 | -10% | x | 3% | -22% | 10 | 1%
O=C(NNC(=S)Nc1ccc(F)c(Cl)c1)c1ccccc1Br | u | 11% | -54% | u | -62* | u
CCOC(=O)c1c(C)oc2ncnc(NCCCN3CCN(c4cc(C)ccc4C)CC3)c12 | 7.3µM* | 1% | -33% | 4.6µM* | x | u
CCOc1ccccc1NC(=O)CCC(=O)Nc1ccccc1OCC | 4% | 3% | -18% | -6% | 27 | 2%
COC(=O)c1ccc(C(NC(=O)OCc2ccccc2)/C(C)=C/[C@@H](C)C(=O)NCc2cc(F)cc(F)c2)cc1 (some centres not stated) | x | 9% | x | x | x | x
N#CCCn1cc(C=C(C#N)C#N)c(-c2ccc(Cl)cc2)n1 | 16µM* | -10% | -6% | u | -28 | 1%
O=C(CCc1ccccc1)NC(=S)NCc1ccco1 | 12% | 8% | -2% | 21µM* | 1 | -7%
COc1cc(C(=O)NCC(=O)NCCN2C(=O)S/C(=C\c3ccccc3Cl)C2=O)cc(OC)c1OC | 18µM* | 1% | -9% | 18µM* | -1 | -7%
COc1ccc(OC)c(CCNC(=O)c2c(C)oc3ncn(C)c(=O)c23)c1 | -22% | -2% | -28% | -4% | x | -11%
C[C@@H]1CCCCO[C@H](CN(C)C(=O)c2ccncc2)[C@H](C)CN([C@@H](C)CO)C(=O)c2cc(NC(=O)c3ccccc3)ccc2O1 | -4% | x | 0% | 4% | 11 | -15%
Cc1ccc(S(=O)(=O)Nc2ccccc2)cc1C(=O)N1CCCC1 | -4% | -3% | -51% | -1% | 0 | -10%
COc1ccc(C(=O)Nc2ccc(Nc3ccccc3)cc2)cc1[N+](=O)[O-] | 23µM* | x | -49% | 21µM* | -16 | u
CCc1nc2c(OCCOc3ccccc3)cccn2c1N(C)C(=O)C1CC1 | 16µM* | x | -32% | u | -7 | -8%
COCCn1c(CN2CC(C)CC(C)C2)nc2c1c(=O)n(C)c(=O)n2C (configuration not stated) | -9% | 1% | -11% | -7% | -3 | 0%
COc1ccc(NC(=O)CSc2nnc(-c3cccs3)n2C)cc1OC | -3% | 0% | 19% | 6% | 11 | -4%
